According to PubChem BioAssay (EPA / NIEHS):
The source made the active and inactive calls. The calls were made as follows: active = hit-call score of the fitted dose curve at least 0.9, where 1 is the maximum; inactive = score below 0.9.

Columns and labels:
[1] = ATG_NFI_CIS: Attagene CIS-FACTORIAL HepG2 Assay for human Nuclear Factor I (NFI) (AID 2282989); conditions: HepG2 cis-regulatory reporter, NFI response element transcription; actives raise or lower the signal
Outline: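 After transient transfection of HepG2 with cis-promoter reporter constructs and 24 h dosing, RNA is reverse-transcribed, amplified, 6-FAM end-labelled and HpaI-digested before capillary analysis. Bidirectional curve fitting against DMSO.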

[2] = molecular target: Myc proto-oncogene protein (Homo sapiens) (UniProt P01106); experiment: ATG_Myc_CIS: Attagene CIS-FACTORIAL HepG2 Assay for human Myelocytomatosis (Myc) Proto-Oncogene Transcription Factor (AID 2282990); conditions: HepG2, Attagene cis-reporter transcription factor activity; actives raise or lower the signal
Sequence of Myc proto-oncogene protein (Homo sapiens) (P01106 whole entry, looked up, the tested form may be a part): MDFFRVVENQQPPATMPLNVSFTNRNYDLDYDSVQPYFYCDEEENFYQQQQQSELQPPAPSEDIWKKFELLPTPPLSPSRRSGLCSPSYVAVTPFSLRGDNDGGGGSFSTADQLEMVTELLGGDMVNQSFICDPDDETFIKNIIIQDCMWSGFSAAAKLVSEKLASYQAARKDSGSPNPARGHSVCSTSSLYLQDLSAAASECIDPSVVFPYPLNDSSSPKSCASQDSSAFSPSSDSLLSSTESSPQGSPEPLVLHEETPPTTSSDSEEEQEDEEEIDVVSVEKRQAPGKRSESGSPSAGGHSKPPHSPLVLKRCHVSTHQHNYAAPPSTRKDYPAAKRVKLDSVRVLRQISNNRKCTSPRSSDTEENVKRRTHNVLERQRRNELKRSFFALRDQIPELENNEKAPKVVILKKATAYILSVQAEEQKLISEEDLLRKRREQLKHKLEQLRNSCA
Outline: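 After 24 h chemical treatment of HepG2 cells carrying multiplexed cis-regulated reporter constructs, reporter transcripts quantified by RT-PCR and capillary electrophoresis of fluorescent fragments. Gain or loss fitted against DMSO baseline.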

[3] = ATG_NF_kB_CIS: Attagene CIS-FACTORIAL HepG2 Assay for human Nuclear Factor Kappa B (NF-kB) (AID 2282991); conditions: HepG2 Attagene cis-factorial NF-kB reporter mRNA; actives raise or lower the signal
Outline: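 Multiplexed cis-reporter assay in transiently transfected HepG2. 24 h treatment; RNA isolated, RT-PCR, labelled fragments resolved by CE. DMSO baseline.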

[4] = ATG_NRF2_ARE_CIS: Attagene CIS-FACTORIAL HepG2 Assay for human Nuclear Factor Erythroid 2 Related Factor 2 (NFR2) response to Antioxidant Response Elements (ARE) (AID 2282992); conditions: HepG2 Attagene ARE/NRF2 reporter, transcription factor activity; actives raise or lower the signal
Outline: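 Transient MRTU transfection of HepG2; 24 h compound exposure; TriZol RNA, RT with oligo(dT), PCR, 6-FAM primer extension, HpaI cut, CE. Bidirectional fit vs DMSO.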

[5] = ATG_Oct_MLP_CIS: Attagene CIS-FACTORIAL HepG2 Assay for human Octamer-Binding Transcription Factor (Oct) (AID 2282993); conditions: HepG2 Attagene cis-factorial Oct reporter, mRNA; actives raise or lower the signal
Outline: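 Cells of the HepG2 line express promoter-controlled reporter sequences whose mRNA levels, after 24 h treatment, are measured by RT-PCR and capillary electrophoresis. Increases and decreases are scored relative to DMSO.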

[6] = molecular target: Cellular tumor antigen p53 (Homo sapiens) (UniProt P04637); experiment: ATG_p53_CIS: Attagene CIS-FACTORIAL HepG2 Assay for human p53 Transcription Factor (AID 2282994); conditions: HepG2 p53 cis-element reporter, Attagene mRNA; actives raise or lower the signal
Sequence of Cellular tumor antigen p53 (Homo sapiens) (P04637 whole entry, looked up): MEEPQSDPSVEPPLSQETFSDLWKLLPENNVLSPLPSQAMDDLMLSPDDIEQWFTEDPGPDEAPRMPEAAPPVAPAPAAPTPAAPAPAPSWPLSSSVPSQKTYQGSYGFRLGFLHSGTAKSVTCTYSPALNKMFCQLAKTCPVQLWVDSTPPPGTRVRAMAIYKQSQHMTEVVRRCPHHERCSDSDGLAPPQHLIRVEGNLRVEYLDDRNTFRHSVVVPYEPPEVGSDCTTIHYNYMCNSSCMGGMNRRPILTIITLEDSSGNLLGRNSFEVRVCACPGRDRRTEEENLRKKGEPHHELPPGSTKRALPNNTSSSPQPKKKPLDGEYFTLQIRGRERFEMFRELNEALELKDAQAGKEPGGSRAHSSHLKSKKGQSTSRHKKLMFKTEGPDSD
Outline: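 HepG2, transient MRTU transfection (cis promoter elements, endogenous TFs); 24 h dosing; RNA isolation, RT-PCR, 6-FAM primer extension, HpaI digest, CE fluorescence; bidirectional fit vs DMSO.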

Measured: AC50

CCC(C(=O)NC(N)=O)c1ccccc1 (stereo unspecified)
inactive: [1] | [2] | [3] | [4] | [5] | [6]

O=[N+]([O-])c1ccc(C=Cc2ccc([N+](=O)[O-])cc2S(=O)(=O)O)c(S(=O)(=O)O)c1
inactive: [1] | [2] | [3] | [4] | [5]

COc1nc(C)nc(N)n1
inactive: [1] | [2] | [3] | [4] | [5]

[Ca+2]
inactive: [1] | [2] | [3] | [4] | [5]

CCOC(=O)c1ccccc1OC
inactive: [1] | [2] | [3] | [4]

COc1c(Cl)c(Cl)c(Cl)c(Cl)c1Cl
inactive: [1] | [2] | [3] | [4] | [5]

CC(c1cc2ccccc2s1)N(O)C(N)=O (stereo unspecified)
inactive: [1] | [2] | [3] | [4] | [5]

O=S(=O)(O)NC1CCCCC1
inactive: [1] | [2] | [3] | [4] | [5]

O=C(O)CCCCCCCCCCC(=O)O
inactive: [1] | [2] | [3] | [4] | [5]

C=C(C)C(=O)OCc1ccccc1
inactive: [1] | [2] | [3] | [4]

CC(C)(Oc1ccc(CCNC(=O)c2ccc(Cl)cc2)cc1)C(=O)O
inactive: [1] | [2] | [3] | [4] | [5]

COC(=O)C1=C(C)NC(C)=C(C(=O)OCCN(C)Cc2ccccc2)C1c1cccc([N+](=O)[O-])c1 (stereo unspecified)
inactive: [1] | [2] | [3] | [4] | [5]

Clc1ccc2c(c1)C(N1CCNCC1)=Nc1ccccc1O2
active: [5] 47 µM
inactive: [1] | [2] | [3] | [4]

Nc1ccc(S(=O)(=O)O)c(N)c1
inactive: [1] | [2] | [3] | [4] | [5] | [6]

OC1C(O)C(O)C(O)C(O)C1O (stereo unspecified)
inactive: [1] | [2] | [3] | [4] | [5]

COc1cccc(OC)c1
inactive: [1] | [2] | [3] | [4] | [5] | [6]

N#Cc1nc(Cl)c(Cl)c(Cl)c1Cl
inactive: [2]
active: [1] 6.05 µM | [3] 4.63 µM | [4] 0.885 µM | [5] 2.54 µM

COc1cc(C(C)(C)C)c(O)c(C(C)(C)C)c1
inactive: [1] | [2] | [3] | [4] | [5]

O=C(COc1ccc(Cl)cc1)N1CCN(Cc2ccc3c(c2)OCO3)CC1
inactive: [1] | [2] | [3] | [5]
active: [4] 100 µM

CN(C)c1ccc(O)c2c1C[C@H]1C[C@H]3[C@H](N(C)C)C(=O)C(C(N)=O)=C(O)[C@@]3(O)C(=O)C1=C2O
inactive: [1] | [2] | [3] | [4] | [5]

CC1=CC(=O)NS(=O)(=O)O1
inactive: [1] | [2] | [3] | [4] | [5]

CCC(C)CCCC(C)(C)O (stereo unspecified)
inactive: [1] | [2] | [3] | [4] | [5] | [6]

CCCCCCCCCCCCOCCO
active: [1] 56.6 µM | [2] 50.2 µM | [4] 54 µM | [5] 56.5 µM
inactive: [3]

COc1cc(C)cc(O)c1
inactive: [1] | [2] | [3] | [4] | [5]

Cc1ccc2ccccc2n1
inactive: [1] | [2] | [3] | [4] | [5] | [6]

O=CCCc1ccccc1
inactive: [1] | [2] | [3]
active: [4] 38 µM

COc1ccc(Nc2ccccc2)c(C)c1
active: [3] 151 µM | [4] 79.9 µM
inactive: [1] | [2] | [5] | [6]

Cc1c(N(C)C)c(=O)n(-c2ccccc2)n1C
inactive: [1] | [2] | [3] | [4] | [5]

O=c1oc(=O)c2cc3c(=O)oc(=O)c3cc12
inactive: [1] | [2] | [3] | [4] | [5]

CC(C)(C)NC(N)=O
inactive: [1] | [2] | [3] | [4] | [5] | [6]

Cc1ccc(C(=O)O)o1
inactive: [1] | [2] | [3] | [4] | [5]

CCCCC[Si](OCC)(OCC)OCC
inactive: [1] | [2] | [3] | [4] | [5]

CCCCCCOC(=O)CCCCC
inactive: [1] | [2] | [3] | [4] | [5] | [6]

CC(CCO)CCCC(C)(C)O (stereo unspecified)
inactive: [1] | [2] | [3] | [4] | [5]

Cc1ccc(C(C)C)cc1O
inactive: [1] | [2] | [3] | [4] | [5]

CCCC(=O)OCCC(C)CCC=C(C)C (stereo unspecified)
inactive: [1] | [2]
active: [3] 72 µM | [4] 78.7 µM | [5] 100 µM

O=C(O)c1cccc([N+](=O)[O-])c1
inactive: [1] | [2] | [3] | [4] | [5] | [6]

CC1(C)OC[C@@H]2O[C@@]3(C(=O)O)OC(C)(C)O[C@H]3[C@@H]2O1
inactive: [1] | [2] | [3] | [4] | [5]

Clc1cccc(Cl)n1
inactive: [1] | [2] | [3] | [4] | [5] | [6]

C=CC(C)(O)CCC=C(C)CCC=C(C)C (stereo unspecified)
active: [1] 143 µM | [2] 181 µM | [3] 180 µM | [4] 100 µM | [5] 82.7 µM
inactive: [6]

CC1CCC(C(C)(C)O)CC1 (stereo unspecified)
inactive: [1] | [2] | [3] | [4] | [5] | [6]

CCCC(=O)C(C)=O
inactive: [1] | [2] | [3] | [4] | [5] | [6]

O=C(OCc1ccccc1)C(=O)OCc1ccccc1
inactive: [1] | [2] | [3] | [4] | [5] | [6]

O=C(O)c1snc(Cl)c1Cl
inactive: [1] | [2] | [6]
active: [3] 100 µM | [4] 27.4 µM | [5] 155 µM

Clc1nc(C(Cl)(Cl)Cl)c(Cl)c(Cl)c1Cl
inactive: [2] | [3] | [5] | [6]
active: [1] 52.4 µM | [4] 27.6 µM

N#Cc1ccccc1
inactive: [1] | [2] | [3] | [4] | [5] | [6]

Cc1ccc(C(=O)c2cc(O)c(O)c([N+](=O)[O-])c2)cc1
inactive: [1] | [2] | [3] | [4] | [5] | [6]

CC(C)OP(=O)(CP(=O)(OC(C)C)OC(C)C)OC(C)C
inactive: [1] | [2] | [3] | [4] | [5] | [6]

NC(=O)c1ccccc1Cl
active: [1] 61.6 µM | [4] 25.8 µM | [5] 55.1 µM | [6] 143 µM
inactive: [2] | [3]

NNc1nc(-c2ccc(N)cc2)cs1
inactive: [1] | [2] | [3] | [4] | [5] | [6]

CC(C)=CCC/C(C)=C/COC=O
inactive: [1] | [2] | [3] | [4] | [5] | [6]

Clc1ccc(Cl)c(Cl)c1Cl
inactive: [1] | [2] | [3] | [4] | [5] | [6]

Cc1ccc2sc3cccc(C)c3c2c1
inactive: [1] | [2] | [3] | [4] | [5] | [6]

CCCCCCCCCCN
inactive: [1] | [2] | [3] | [4] | [5] | [6]

CC1(CO)CN(c2ccccc2)NC1=O (stereo unspecified)
inactive: [1] | [2] | [3] | [4] | [5] | [6]

NC(N)=NC(=O)c1nc(Cl)c(N)nc1N
inactive: [1] | [2] | [3] | [5] | [6]
active: [4] 62.6 µM

CCCCCC=CCC(=O)OC
inactive: [1] | [2] | [3] | [4] | [5] | [6]

COc1ccc(O)cc1
inactive: [1] | [2] | [3] | [4] | [5] | [6]

COCCCOc1ccnc(CS(=O)c2nc3ccccc3[nH]2)c1C (stereo unspecified)
inactive: [1] | [2] | [3] | [5] | [6]
active: [4] 36.4 µM

CCC(O)CO (stereo unspecified)
inactive: [1] | [2] | [3] | [4] | [5] | [6]

COc1cc2ncnc(Nc3cccc(Cl)c3)c2cc1OC
inactive: [1] | [2] | [4]
active: [3] 40.8 µM | [5] 25 µM | [6] 1.57 µM

CN(C)CCCN
inactive: [1] | [2] | [3] | [4] | [5] | [6]

CCN(CC)CCOC(=O)c1ccc(N)cc1
inactive: [1] | [2] | [3] | [4] | [5] | [6]
